Data taken from PubChem BioAssay (EPA / NIEHS).
Where “and” joins values, the source holds several entries; their conditions need not be identical. Equal entries are not always repeated. Records with an inconclusive call do not appear. Some structures have more than one record in an assay (separate samples or runs), and their calls can disagree. Calls of active or inactive are those of the source. How the source made its calls: active means hit-call score of the fitted dose curve at least 0.9, where 1 is the maximum; inconclusive means response in the unintended direction; inactive means score below 0.9.

target: Cellular tumor antigen p53 (Homo sapiens) (UniProt P04637); test: TOX21_p53_BLA_p2_ratio: Tox21 HCT-116 p53 Agonism Beta-lactamase Assay, Ratio, Phase 2 (AID 2283592)
Sequence (P04637 whole entry, looked up): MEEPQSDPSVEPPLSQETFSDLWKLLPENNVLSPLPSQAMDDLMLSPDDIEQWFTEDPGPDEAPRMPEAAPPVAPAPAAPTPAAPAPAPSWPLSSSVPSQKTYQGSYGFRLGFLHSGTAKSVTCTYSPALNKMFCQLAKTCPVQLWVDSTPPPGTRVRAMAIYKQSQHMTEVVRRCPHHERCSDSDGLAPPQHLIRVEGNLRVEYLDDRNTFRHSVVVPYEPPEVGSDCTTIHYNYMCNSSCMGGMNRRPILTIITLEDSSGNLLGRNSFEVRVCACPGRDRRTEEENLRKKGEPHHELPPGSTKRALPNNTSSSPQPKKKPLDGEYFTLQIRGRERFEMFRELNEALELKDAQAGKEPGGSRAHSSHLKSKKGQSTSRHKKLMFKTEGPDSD
Procedure, shortened: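 HCT-116 cells with p53-responsive beta-lactamase reporter, 4000 cells/well, preincubated 5 h, then compound in DMSO (217-fold dilution) for 16 h at 37C. CCF4-AM substrate 2 h at room temperature; 460/530 nm emission ratio fitted upward versus DMSO.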

SMILES	AC50	outcome
O=C1OC2(c3cc(Br)c(O)c(Br)c3Oc3c2cc(Br)c(O)c3Br)c2c(Cl)c(Cl)c(Cl)c(Cl)c21	16.8 µM (active)	inactive
O=C1c2ccccc2C(=O)N1SC1CCCCC1	81.1 µM (active)	inactive
Cc1ccc(C(=O)c2cc(O)c(O)c([N+](=O)[O-])c2)cc1	14.6 µM (active)	inactive
CC(CN1c2ccccc2Sc2ccccc21)N(C)C (configuration not stated)	43.6 µM (active)	inactive
O=C(Cl)c1cccc(C(=O)Cl)c1	46.1 µM (active)	inactive
CCCCC/C=C/C=C/C=O	–	inactive
c1ccc2c(c1)c1cccc3ccc4cccc2c4c31	15 µM (active)	inactive
CCCCCCCCCCCCN	85 µM (active)	inactive
Cc1ccc(O)c(C(C)(C)C)c1	68.4 µM (active)	inactive
CCn1c2ccccc2c2cc(N)ccc21	65.1 µM (active) and 74.2 µM (active)	inactive
BrC1CCC(Br)C(Br)CCC(Br)C(Br)CCC1Br (configuration not stated)	53.1 µM (active) and 45.9 µM (active)	–

test system: not listed separately; test: TOX21_p53_BLA_p3_viability: Viability Assessment in the Tox21 HCT-116 p53 Agonism Beta-lactamase Assay, Phase 3 (AID 2283593);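 further: cells exposed to compound for 16 h before reading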
Procedure, shortened: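 HCT-116 cells (4000/well) rested 5 h at 37C, then got DMSO compounds by pin tool (217-fold dilution) for 16 h at 37C, 5% CO2. After the bla read, CellTiter-Glo was added and luminescence read at 30 min, room temperature.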

SMILES	AC50	outcome
O=C1c2ccccc2C(=O)N1SC1CCCCC1	47.6 µM (active) and 86.6 µM (active)	–
Cc1ccc(C(=O)c2cc(O)c(O)c([N+](=O)[O-])c2)cc1	46.1 µM (active)	inactive
CCCCC/C=C/C=C/C=O	86.9 µM (active) and 30.3 µM (active)	–
c1ccc2c(c1)c1cccc3ccc4cccc2c4c31	–	inactive
CCn1c2ccccc2c2cc(N)ccc21	–	inactive
CNCCCC12CCC(c3ccccc31)c1ccccc12	70.4 µM (active)	inactive
BrC1CCC(Br)C(Br)CCC(Br)C(Br)CCC1Br (configuration not stated)	15.1 µM (active)	inactive

target: Cellular tumor antigen p53 (Homo sapiens) (UniProt P04637); test: TOX21_p53_BLA_p3_ratio: Tox21 HCT-116 p53 Agonism Beta-lactamase Assay, Ratio, Phase 3 (AID 2283596)
Procedure, shortened: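 HCT116 p53-bla cells (4000/well) given compound in DMSO (217-fold dilution) after 5 h, incubated 16 h at 37C. CCF4-AM substrate 2 h at room temperature; 460/530 nm emission ratio, gain fitted against DMSO.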

SMILES	AC50	outcome
O=C1OC2(c3cc(Br)c(O)c(Br)c3Oc3c2cc(Br)c(O)c3Br)c2c(Cl)c(Cl)c(Cl)c(Cl)c21	50.7 µM (active)	inactive
O=C1c2ccccc2C(=O)N1SC1CCCCC1	57 µM (active)	inactive
Cc1ccc(C(=O)c2cc(O)c(O)c([N+](=O)[O-])c2)cc1	–	inactive
CC(CN1c2ccccc2Sc2ccccc21)N(C)C (configuration not stated)	–	inactive
O=C(Cl)c1cccc(C(=O)Cl)c1	–	inactive
CCCCC/C=C/C=C/C=O	–	inactive
c1ccc2c(c1)c1cccc3ccc4cccc2c4c31	60.5 µM (active)	inactive
CCCCCCCCCCCCN	–	inactive
Cc1ccc(O)c(C(C)(C)C)c1	49.1 µM (active)	inactive
CCn1c2ccccc2c2cc(N)ccc21	68 µM (active)	inactive
CNCCCC12CCC(c3ccccc31)c1ccccc12	–	inactive
BrC1CCC(Br)C(Br)CCC(Br)C(Br)CCC1Br (configuration not stated)	65.6 µM (active) and 38.4 µM (active)	–
